From PubChem BioAssay AID1508600 (Functional Genomics Laboratory (NCATS/FGL), 2020)
Among all 53,000 sequences or so, about 3,700 (7%) were called active.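 How the source made its calls: active means gene knockdowns whose robust z-score for IL-1 alpha signal is at least 2 or at most -2, so actives lie on both sides; inactive means the rest.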 The entries come from a sample that favours actives as a whole.

assay: Components of the Cytosolic LPS Sensing Pathway: Gene Identification via Genome-wide siRNA Screen; conditions: RAW264.7 macrophages, IL-1a HTRF, actives lie on both sides, screened at 100 nM (by protocol), cells primed 5 h with Pam3CSK4 first;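 further: robust z of the log signal after scaling to non-targeting control siRNA wells of the plate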
How it was run: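 Supernatant IL-1a by HTRF from RAW264.7 cells primed with Pam3CSK4 (5 hours) and transfected with LipidA (24 hour) after 48h siRNA knockdown at 100 nM; cell viability checked with CellTiter-Glo.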

z-score, active:
GGAUAUGCAGUGGAACUAUTT against Heph -2.13
GGACGUGACCAUGAUGUCUTT against Oacyl -3.46
GUAAGUUGUUUGAGGAAAGTT against Defb3 2.08
GCUCGAUUGACCUCAUUCATT against Rhbdf2 -2.45
CGACGAGGAAUAACCUCUCTT against Myh6 2.05
GGGCUAUCUUCUGAUUGGCTT against Zp3r -2.45

z-score, inactive:
GGCUGGAAUCACUGAUAUUTT against Hddc3 0.527
GAUUUCAAGAUCCAGACUCTT against Riiad1 -0.435
GGCGAUUAAACUAUACAUUTT against Rrm2 0.0358
GGAUGAGUUUUUAAAGUCATT against Otop2 -0.883
GUUCCCGUUCUACGAGAAGTT against Foxl2 1.22
GGAGGUGACUAUCAUUUUUTT against Gng4 -0.498
CCGUUUACCAACCAAGAAUTT against Tnfrsf17 0.0608
CCUAAACCAGUCUUUUCUCTT against Cnep1r1 0.369
GGAUAACAGCAAGCUGGCGTT against Taldo1 -0.585
GCUCUCACACCCUUAUGUATT against Nptn -1.45
GGUUUUGGUAUCUCCAUGGTT against Olfr2 -0.48
GGCCAGAACUGUUCCAAUUTT against Cilp 1.15
GGUCAUACAUUUGUCAUCATT against Bend7 -0.336
GGAAAACUGCGUUUGGAAATT against Neil3 0.387
GGCGCAAGUUUGAUUUUGATT against Gigyf1 1.23
GCUCCUAAAAAGGCUCUUUTT against H2ac18 -0.463
GCAAAGUCCAGUGAACAACTT against Gtse1 -1.15
GGAAUAAAGUGUUGUGUCATT against Wfdc15b -0.118
UUUAAGGAUCUCGUGCGAATT against Olfr809 -0.12
GGCUGAGCUGAUCUUCUUATT against Wnt8a -0.037
GGACAUGGAUCAAAGUUCATT against Zfp40 -0.645
GCAUCCACCUCAACGAUAUTT against Dlg3 -1.33
CCAACUGCACUGUCAAACUTT against Tbcc -0.224
GCCACUCAAAGUUCGAAGGTT against Tmem51 -0.515
